Hit rate of the full screen: of about 360,000 compounds, about 11,000 (3.1%) were called active. The full list was thinned out, with actives kept by preference. A number with no mark means an inactive call. Cut-off read from the data, not from the text of the source: active = activity change below about -30%; inactive = the rest.
The compounds below were run against D(1A) dopamine receptor (Homo sapiens) (UniProt P21728) (assay: Antagonist of Human D 1 Dopamine Receptor: qHTS). Settings: HEK293 TREx D1 cells, calcium flux, dopamine EC80; at 10 µM; stronger effect = lower value.
Chain of D(1A) dopamine receptor (Homo sapiens) (P21728 whole entry, looked up): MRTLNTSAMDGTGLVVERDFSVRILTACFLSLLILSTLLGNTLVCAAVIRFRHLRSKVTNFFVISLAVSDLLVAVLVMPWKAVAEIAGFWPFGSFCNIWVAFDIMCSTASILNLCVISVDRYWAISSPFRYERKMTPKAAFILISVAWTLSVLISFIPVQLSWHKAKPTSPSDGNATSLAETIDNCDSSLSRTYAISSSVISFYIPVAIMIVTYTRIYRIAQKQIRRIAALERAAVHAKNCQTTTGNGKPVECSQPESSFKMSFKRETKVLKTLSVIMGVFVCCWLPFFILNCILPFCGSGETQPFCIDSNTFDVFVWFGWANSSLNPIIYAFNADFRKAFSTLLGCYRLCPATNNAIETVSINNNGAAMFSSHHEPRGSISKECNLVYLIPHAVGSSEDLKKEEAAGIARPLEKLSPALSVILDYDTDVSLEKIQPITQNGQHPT
Outline: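 Allosteric or orthosteric antagonism assessed as attenuation of the calcium response to EC80 dopamine, added 180 s after compound, in induced HEK293 Trex D1 cells loaded with no-wash calcium dye.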
Work on CCN(c1cccc(C)c1)S(=O)(=O)c1ccc(-c2coc(C)n2)cc1 yielded an activity change, negative = inhibition of -16.9%. Work on CC(=O)Nc1ccc(NS(=O)(=O)c2ccc3c(c2)NC(=O)CC(=O)N3)cc1 yielded an activity change, negative = inhibition of 19.3%. O=C(CS(=O)(=O)c1cccc2nsnc12)N1CCN(c2cccc(Cl)c2)CC1 gave an activity change, negative = inhibition of -13.7%. CCOc1ccc(CCNC(=O)c2ccc3c(c2)sc2nc(-c4ccc(F)cc4)cn23)cc1OCC gave an activity change, negative = inhibition of 0.197%. Compound CCOCCCNC(=O)c1c(NC(=O)Cc2coc3c(C)c(C)ccc23)sc2c1CCC2 has an activity change, negative = inhibition of 11.9%. With COc1ccccc1C(=O)NCCC(=O)NC(C)CCc1ccccc1 (stereo unspecified) the activity change, negative = inhibition was -3.06%. Cc1nc2nc(SCC(=O)N(Cc3ccccc3)C(C)C)nn2c(C)c1Cc1ccccc1Cl was tested, and the activity change, negative = inhibition was -7.72%. Work on Cc1cc2c(cc3c(SCc4cccc(Cl)c4)nnc(C)n32)o1 yielded an activity change, negative = inhibition of -2.95%. CCOC(=O)c1c(C)oc2ccc(N(C(=O)c3ccncc3)S(=O)(=O)c3ccc(CC)cc3)cc12 gave an activity change, negative = inhibition of -12.9%. Cc1cccc(NC(=O)c2cc3c(C)nn(-c4ccccc4)c3s2)c1 gave an activity change, negative = inhibition of 1.08%. Compound Cc1sc(C2C(C#N)=C(N)N(c3cccc(Cl)c3)C3=C2C(=O)CCC3)cc1CN1CCOCC1 (stereo unspecified) has an activity change, negative = inhibition of -16.8%. COc1ccc(C2Nc3ccccc3C(=O)N2c2ccc(Cl)cc2)cc1Cn1cc([N+](=O)[O-])cn1 (stereo unspecified) was tested, and the activity change, negative = inhibition was -30.3% (active). For Oc1ccc(-c2csc(Nc3cccnc3)n2)cc1, the activity change, negative = inhibition was -30.4% (active). N#Cc1nc(/C=C/c2ccc(F)cc2)oc1NCc1ccc(F)cc1 was tested, and the activity change, negative = inhibition was 4.43%. For O=c1cc(CCl)nc2scc(-c3ccccc3)n12, the activity change, negative = inhibition was -12.4%. In the case of O=C(/C=C/c1ccc(Cl)cc1)N1CCN(c2ccccc2[N+](=O)[O-])CC1, the activity change, negative = inhibition was -7.39%. Compound COc1cc(OC)c(-n2c(C)cc(C=O)c2C)cc1Cl has an activity change, negative = inhibition of 14.6%. COc1ccc(NC(=O)CCN2CCCC2)c(OC)c1 was tested, and the activity change, negative = inhibition was 0.848%. CCCCCn1c(CCNC(=O)c2ccc(F)cc2)nc2ccccc21 was tested, and the activity change, negative = inhibition was -29.3%. COc1ccc(Cn2c(=O)c3oc4ccccc4c3n(CC(=O)Nc3ccc(F)cc3F)c2=O)cc1 was tested, and the activity change, negative = inhibition was -7.86%. For Cc1ccc(Cn2ncc3c4sc(C)cc4n(C)c3c2=O)c(C)c1, the activity change, negative = inhibition was 7.1%. For CCCC(=O)Nc1ccc2oc(-c3ccc(O)c(Br)c3)nc2c1, the activity change, negative = inhibition was -6.2%. COc1ccc(-c2cc(C(=O)NCc3cc(OC)c(OC)c(OC)c3)[nH]n2)cc1 showed an activity change, negative = inhibition of -10.2%. Cn1c(SCC(=O)N2CCCCC2)nc2c(c1=O)SCC2 showed an activity change, negative = inhibition of -2.45%. Work on CC1Cc2cc(S(=O)(=O)CCC(=O)Nc3ccc(F)c(Cl)c3)ccc2N1C(=O)C1CC1 (stereo unspecified) yielded an activity change, negative = inhibition of -8.79%. Cc1c(NC(=O)/C=C/C(=O)O)cccc1[N+](=O)[O-] was tested, and the activity change, negative = inhibition was -41.8% (active). Compound O=C(CSCc1cnn(-c2ccccc2)c1-n1cccc1)NCc1ccc(Cl)cc1 has an activity change, negative = inhibition of 5.55%. In the case of COC(=O)c1cccc(Cn2nnc3sc4c(c3c2=O)CCC(C(C)(C)C)C4)c1 (stereo unspecified), the activity change, negative = inhibition was 7.77%. In the case of O=C(NCCc1ccccc1)c1ccc2c(c1)N(Cc1ccccc1)C(=O)c1ccccc1S2(=O)=O, the activity change, negative = inhibition was -40.3% (active). O=C1N(Cc2ccccc2)c2ccc(Cl)cc2C1(O)c1c[nH]c2ccccc12 (stereo unspecified) showed an activity change, negative = inhibition of -8.31%. With O=C(C1=C(O)C(=O)N(Cc2ccccc2)C1c1ccco1)c1ccco1 (stereo unspecified) the activity change, negative = inhibition was -36.2% (active). Work on CCSc1ccccc1C(=O)Nc1ccc2c(c1)OCO2 yielded an activity change, negative = inhibition of 10%. COc1ccc(NC(=O)c2cnc(Nc3ccc(C)c(Cl)c3)c3ccccc23)cc1OC showed an activity change, negative = inhibition of 0.261%. Work on CC(=O)Nc1ccc(NC(=O)CSc2nnc3c4cc(Br)ccc4n(C)c3n2)cc1 yielded an activity change, negative = inhibition of -2.66%. Compound Cc1ccc(NC(=O)c2cc(S(=O)(=O)NCCC3=CCCCC3)ccc2F)cc1C has an activity change, negative = inhibition of -29.8%. In the case of CCCCN(C)c1nnc(NC(=O)Nc2ccc(Br)c(C)c2)s1, the activity change, negative = inhibition was 13.7%. With C/C(=C\C(=O)c1ccccc1)Nc1cccc(O)c1 the activity change, negative = inhibition was -30.1% (active). In the case of CC(=O)NCC(=O)N1CCC(n2nccc2NC(=O)CCCc2ccccc2)CC1, the activity change, negative = inhibition was -10.3%. With COC(=O)CCc1sc(Nc2ccc(Br)cc2)nc1-c1ccc(OC)cc1 the activity change, negative = inhibition was -33.1% (active). For COc1ccccc1Nc1cc(C(=O)NCCCN(C)C2CCCCC2)c2ccccc2n1, the activity change, negative = inhibition was -69.1% (active). For COc1ccc(S(=O)(=O)c2c(Nc3cccc(Cl)c3)sc(C(=O)c3ccccc3)c2N)cc1, the activity change, negative = inhibition was -73.9% (active). Work on CC(Nc1ccc(-c2nc(-c3ccco3)no2)cc1[N+](=O)[O-])c1ccccc1 (stereo unspecified) yielded an activity change, negative = inhibition of -5.4%. With CCOC(=O)c1ccc(NC(=O)CCS(=O)(=O)c2ccc(C)cc2)cc1 the activity change, negative = inhibition was 2.9%. With COc1ccccc1-c1nnc(C2CCN(C(=O)c3ccc(Cl)cc3)CC2)o1 the activity change, negative = inhibition was -12.2%. With [O-][n+]1onc2c1CCc1[nH]c(-c3ccccc3)nc1-2 the activity change, negative = inhibition was -44.1% (active). With CCOc1ccc(C(NC(=O)c2cc(OC)c(OC)c(OC)c2)c2cc(Cl)c3cccnc3c2O)cc1 (stereo unspecified) the activity change, negative = inhibition was 1.85%. CC(C)c1ccc(Cn2c(COc3ccccc3)nc3ccccc32)cc1 showed an activity change, negative = inhibition of 0.116%. Work on COc1ccccc1CNC(=O)CCn1c(=O)c2ccccc2n(CC(=O)Nc2ccc(Br)cc2F)c1=O yielded an activity change, negative = inhibition of 0.197%. Compound Cc1cccc(CSc2nc3ccncc3n2Cc2ccc(C(=O)O)cc2)c1 has an activity change, negative = inhibition of 14.5%. CC(C)OCCCn1c(SCC(=O)c2ccccc2)nc2c(sc3ccccc32)c1=O was tested, and the activity change, negative = inhibition was 4.36%. CC(C)Oc1ccc(CNC(=O)C2CCN(c3nc4ccccc4n(C)c3=O)CC2)cc1 showed an activity change, negative = inhibition of 18.8%. COc1cccc(C(=O)NC2CCN(C#N)CC2)c1 gave an activity change, negative = inhibition of 4.13%. With CCc1ccccc1NC(=O)c1ccc2nc(CCc3ccccc3)oc2c1 the activity change, negative = inhibition was -9.13%. Work on Cc1nn(-c2nc(-c3ccccc3)cc(C(F)(F)F)n2)c(C)c1Cl yielded an activity change, negative = inhibition of 5.82%. Compound COc1ccc(-n2c(=O)c3c(c4cc(OC)ccc4n3C)n(Cc3cccc(C)c3)c2=O)cc1 has an activity change, negative = inhibition of 4.47%. In the case of COc1c(O)ccc2c1CN1CCc3cc4c(cc3C1C2)OCO4 (stereo unspecified), the activity change, negative = inhibition was -67.5% (active). Compound CCOC(=O)c1[nH]c(C)c(CCC(=O)NCc2ccccc2C)c1C has an activity change, negative = inhibition of -16.9%. Compound O=C(NCC(c1ccco1)S(=O)(=O)c1cccs1)c1ccc(F)cc1 (stereo unspecified) has an activity change, negative = inhibition of -7.39%. In the case of CCOC(=O)C1CCN(c2nc3c(S(=O)(=O)c4ccc(CC)cc4)nnn3c3ccc(Cl)cc23)CC1, the activity change, negative = inhibition was -7.85%. With CN1CCN(c2ccc([N+](=O)[O-])c(Sc3nc4ccccc4[nH]3)c2)CC1 the activity change, negative = inhibition was -1.85%. For COc1cccc2c1cc1c(=O)n(CC(=O)N3CCN(c4ccccc4)CC3)nc(C)n12, the activity change, negative = inhibition was -3.55%. In the case of Cn1c(=O)c2c(nc(SCC(=O)Nc3ccc(F)cc3)n2Cc2ccccc2)n(C)c1=O, the activity change, negative = inhibition was 6.42%. CCN(CC)C(=O)CSc1nnc(-c2ccc(S(=O)(=O)NCc3ccccc3Cl)cc2)o1 was tested, and the activity change, negative = inhibition was -32.6% (active). For Cn1nnc(NC(=O)CSc2ncn[nH]2)n1, the activity change, negative = inhibition was -31.7% (active). COc1cc(C(=O)NCc2ccc3c(c2)cc(C)n3C)cc(OC)c1OC gave an activity change, negative = inhibition of -1.99%. In the case of COc1ccc(Cl)cc1NC(=O)CCC(=O)c1ccc(C)cc1, the activity change, negative = inhibition was 0.782%. For CN(C)CCOC(=O)C(c1ccccc1)C1(O)CCCC1 (stereo unspecified), the activity change, negative = inhibition was -42.6% (active). CCOC(=O)N1CCc2c(sc3c2C(=O)NC(c2ccccc2F)N3)C1 (stereo unspecified) was tested, and the activity change, negative = inhibition was 4.82%. Cc1ccc(-c2onc(C)c2C)cc1S(=O)(=O)Nc1ccccn1 gave an activity change, negative = inhibition of -4.41%. For Cc1ccc2[nH]c3c(=O)n(CC(=O)NC(C)C)ncc3c2c1, the activity change, negative = inhibition was 5.41%. O=C(CCCCn1c(=O)c2ccccc2n(CC(=O)Nc2cccc(C(F)(F)F)c2)c1=O)NCc1ccc2c(c1)OCO2 gave an activity change, negative = inhibition of 3.4%. Cc1ccc(CSc2nc3cccnc3n2Cc2ccc(C(=O)NC3CC3)cc2)cc1 was tested, and the activity change, negative = inhibition was -0.852%. Work on CCCCN(CC)C(=O)c1c[nH]c2ccc(S(=O)(=O)Nc3cccc(OC)c3)cc2c1=O yielded an activity change, negative = inhibition of 16.9%. Cc1cc(C(=O)Nc2cccc(C(F)(F)F)c2)c2c(C)nn(-c3cccc(F)c3)c2n1 was tested, and the activity change, negative = inhibition was -34.4% (active). In the case of O=C(c1ccc2c(c1)N(Cc1ccc(Cl)cc1)C(=O)c1ccccc1S2(=O)=O)N1CCCCC1, the activity change, negative = inhibition was 5.67%. In the case of CN1CCN(c2ccc(S(=O)(=O)Nc3ccccc3)cc2[N+](=O)[O-])CC1, the activity change, negative = inhibition was -46.5% (active). COC(=O)CC1=NN(c2nc(C)cc(C)n2)C(=O)C1 was tested, and the activity change, negative = inhibition was 3.03%. Cc1nc(N2CCOCC2)c2c(C(=O)NCc3cccc(Cl)c3)c(C)oc2n1 gave an activity change, negative = inhibition of 6.25%. For O=C(CSc1nc2ccccc2c(=O)n1CCCO)NC1CC1, the activity change, negative = inhibition was 8.77%. With CC(C)C[C@H](NC(=O)C1CCC(CNC(=O)[C@@H]2CCCN2C(=O)OC(C)(C)C)CC1)C(=O)O (stereo partly specified) the activity change, negative = inhibition was -1.98%. CCOC(=O)c1cc(-c2ccccc2)n(CCC(=O)Nc2ccccc2CC)c1C gave an activity change, negative = inhibition of -5.19%. CCc1ccc(-n2nnc(-c3nc(-c4ccccc4)no3)c2C)cc1 showed an activity change, negative = inhibition of -9.23%. O=S(=O)(Nc1ccccc1)c1ccc(NS(=O)(=O)c2cccs2)cc1 showed an activity change, negative = inhibition of -3.97%. In the case of O=C(NCCCN1CCOCC1)c1ccc2c(c1)N(Cc1cccc(F)c1)C(=O)c1ccccc1S2, the activity change, negative = inhibition was -42.1% (active). For O=C(CSc1nc2nccnc2c(=O)n1CCc1c[nH]c2ccccc12)Nc1ccccc1F, the activity change, negative = inhibition was -39.8% (active). Cn1c(=O)cc(OCC(=O)N2CCN(c3ccccc3)CC2)c2ccccc21 gave an activity change, negative = inhibition of -4.64%. In the case of COc1ccc([C@H]2CC(=O)C=C(/C=C/c3ccccc3)C2)cc1, the activity change, negative = inhibition was 3.37%. For Cc1ccc(C(=O)N2CCN(S(=O)(=O)N3CCOCC3)CC2)cc1, the activity change, negative = inhibition was -3.63%. O=C(Nc1nncs1)c1cccc(S(=O)(=O)N2CCCCC2)c1 gave an activity change, negative = inhibition of 5.14%. Compound CCOc1ccccc1N(C)C(=O)c1cc2c(s1)-c1ccccc1OC2 has an activity change, negative = inhibition of 7.49%. O=C(c1ccccc1F)N1CCC(c2nc3c(nnn3Cc3cccc(F)c3)c(=O)[nH]2)CC1 showed an activity change, negative = inhibition of 0.447%.

— PubChem BioAssay AID504652 (National Center for Advancing Translational Sciences (NCATS), 2011)
% is set by controls: 0 for no effect and ±100 for the full control effect.
